This is an account of results in PubChem BioAssay (Tox21).

The nature of assay [1]: qHTS assay to identify small molecule antagonists of the thyroid receptor (TR) signaling pathway - cell viability counter screen (AID 743064). Further: nearly all actives have a fitted effect of over 50% in size. Further: potency means the concentration at half of the fitted maximal effect. The procedure, abridged:
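Plate GH3.TRE-Luc cells; incubate 4 h at 37 °C; add compound, then T3 to 1 nM final; incubate 23.5 h; add CellTiter-Fluor; incubate 30 min at 37 °C, 5% CO2; read fluorescence.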

A short description of assay [2]: qHTS assay to identify small molecule antagonists of the thyroid receptor (TR) signaling pathway (AID 743065). Further: nearly all actives have a fitted effect of over 55% in size. Further: potency means the concentration at half of the fitted maximal effect. The method in brief: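 GH3.TRE-Luc rat pituitary cells carrying two TR response elements driving luciferase were plated for 4 h, given compound plus 1 nM T3 (final), and incubated 23.5 h at 37 C. ONE-Glo luminescence measured reporter inhibition; CellTiter-Fluor fluorescence tracked cytotoxicity.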

In assay [3] the test system is thyroid hormone receptor (rat, GH3 cells). The assay can be described thus: qHTS assay to identify small molecule agonists of the thyroid receptor (TR) signaling pathway (AID 743066; calls by dose curve).
Assay [4] addresses Estrogen receptor (Homo sapiens) (UniProt P03372). Kind of assay: qHTS assay to identify small molecule antagonists of the estrogen receptor alpha (ER-alpha) signaling pathway (AID 743069; active means well fitted curve in the direction sought with a large enough effect in the signal ratio in the repeat runs, not every such curve was filed as active; the % refers to the signal ratio). The procedure, abridged:
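HEK293 cells stably carrying an ER-alpha-UAS-bla beta-lactamase reporter were pre-cultured overnight in 2% charcoal-stripped FBS medium. Test compounds in DMSO were added together with 17beta-estradiol for 18 hr at 37C. Read-out was fluorescence after 2 hr with LiveBLAzer B/G FRET substrate at room temperature.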
A general note: Quantitative high-throughput screening tests each substance at several concentrations.

Assay [5] can be described thus: qHTS assay to identify small molecule antagonists of the estrogen receptor alpha (ER-alpha) signaling pathway - cell viability counter screen (AID 743074; calls by dose curve; further: nearly all actives have a fitted effect of over 45% in size).
Assay [6] has as its target Estrogen receptor (Homo sapiens) (UniProt P03372). Kind of assay: qHTS assay to identify small molecule agonists of the estrogen receptor alpha (ER-alpha) signaling pathway (AID 743075; calls by dose curve; further: potency means the concentration at half of the fitted maximal effect).
For assay [7] the target is unchanged. Kind of assay: qHTS assay to identify small molecule agonists of the estrogen receptor alpha (ER-alpha) signaling pathway using the BG1 cell line (AID 743079). Further: nearly all actives have a fitted effect of over 20% in size. The settings on record: BG1Luc4E2 cells, ERE-luciferase agonist, 22 h.
A short description of assay [8]: qHTS assay to identify small molecule antagonists of the estrogen receptor alpha (ER-alpha) signaling pathway using the BG1 cell line - cell viability counter screen (AID 743081).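 Further: compound given together with 17beta-estradiol as the ER stimulus; nearly all actives have a fitted effect of over 45% in size.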
In another assay the target is Aromatase (Homo sapiens) (UniProt P11511). Kind of assay: qHTS assay to identify aromatase inhibitors (AID 743083). Further: nearly all actives have a fitted effect of over 55% in size. Further: potency means the concentration at half of the fitted maximal effect.
Chain of Aromatase (Homo sapiens) (P11511 whole entry, looked up): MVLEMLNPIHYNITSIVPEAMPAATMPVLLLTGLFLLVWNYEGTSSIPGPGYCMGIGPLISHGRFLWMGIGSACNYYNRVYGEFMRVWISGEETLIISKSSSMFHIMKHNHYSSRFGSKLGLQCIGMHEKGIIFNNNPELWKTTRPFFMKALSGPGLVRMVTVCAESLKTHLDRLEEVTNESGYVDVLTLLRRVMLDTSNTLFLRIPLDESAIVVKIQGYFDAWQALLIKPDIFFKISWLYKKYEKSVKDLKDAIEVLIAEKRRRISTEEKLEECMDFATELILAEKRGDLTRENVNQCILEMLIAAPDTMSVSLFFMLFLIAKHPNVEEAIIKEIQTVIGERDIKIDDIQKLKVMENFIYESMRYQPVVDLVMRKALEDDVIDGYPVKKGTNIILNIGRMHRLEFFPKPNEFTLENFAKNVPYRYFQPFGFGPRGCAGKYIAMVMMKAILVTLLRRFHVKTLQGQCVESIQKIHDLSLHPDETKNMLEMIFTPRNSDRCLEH
The nature of assay [9]: qHTS assay to identify small molecule antagonists of the estrogen receptor alpha (ER-alpha) signaling pathway using the BG1 cell line (AID 743080; calls by dose curve;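 further: BG1 cells stimulated with 17beta-estradiol alongside compound; nearly all actives have a fitted effect of over 25% in size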; further: potency means the concentration at half of the fitted maximal effect). The procedure, abridged: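 BG1-Luc-4E2 cells (endogenous full-length ER-alpha, stable 4×ERE-luciferase) were starved 5 days in phenol-red-free medium with 10% charcoal-stripped FBS, plated 24 h, then given compound plus 17beta-estradiol for 21.5 h at 37 C; ONE-Glo luminescence read after 30 min.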

Each structure is given as a SMILES string. Where “and” joins values, the source holds several entries; their conditions need not be identical. Equal values may be shown once. Inconclusive results are not listed. Some compounds were tested as several samples or in several runs, with calls that do not always agree. Calls of active or inactive are those of the source. Unless noted, the call rests on the fitted dose curve; in most records, active means well fitted curve in the direction sought with a large enough effect in the repeat runs; inconclusive means weak or mixed curves; inactive means no such curve, though single readings can be large; an effect the other way counts as inactive or inconclusive.
On the % scale 0 is the no-effect control and ±100 the full control effect.

Chain of Estrogen receptor (Homo sapiens) (P03372 whole entry, looked up): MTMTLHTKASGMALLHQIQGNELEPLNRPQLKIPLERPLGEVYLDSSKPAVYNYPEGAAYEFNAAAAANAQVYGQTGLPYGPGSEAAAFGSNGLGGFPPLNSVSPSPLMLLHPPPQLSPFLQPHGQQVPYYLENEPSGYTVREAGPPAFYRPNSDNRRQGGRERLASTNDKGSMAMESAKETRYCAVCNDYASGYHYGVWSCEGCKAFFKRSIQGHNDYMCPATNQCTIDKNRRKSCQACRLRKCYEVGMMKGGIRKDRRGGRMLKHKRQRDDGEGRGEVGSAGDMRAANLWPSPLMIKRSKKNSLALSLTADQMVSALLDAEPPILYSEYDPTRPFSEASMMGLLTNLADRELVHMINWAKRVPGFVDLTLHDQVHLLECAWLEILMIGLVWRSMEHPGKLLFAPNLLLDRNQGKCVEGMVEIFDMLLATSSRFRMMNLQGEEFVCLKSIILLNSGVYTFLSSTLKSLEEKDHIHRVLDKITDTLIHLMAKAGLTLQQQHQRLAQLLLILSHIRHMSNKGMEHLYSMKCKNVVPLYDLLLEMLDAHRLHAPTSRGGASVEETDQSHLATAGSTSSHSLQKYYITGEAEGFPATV

In the case of `Nc1c(Cl)c(F)nc(OCC(=O)O)c1Cl`, the Potency result in assay [1], in [2], in [3], in [4], in [5] and in assay [6] was “inactive” in each case. The Potency entry (in assay [8]; with Aromatase (Homo sapiens)) was “inactive” throughout. Further, the activation in assay [7] (at 70.3 µM (top of the series)) is -0.92% (inactive).
For the molecule `CC(Cl)(Cl)Cl`, the Potency result (in [1]; in assay [2]; in assay [3]; in assay [5]; in [8]; with Aromatase (Homo sapiens)) was “inactive” throughout.
For the molecule `Cc1cc(OC(=O)N(C)C)nn1C(=O)N(C)C`, the Potency entry in [1], in [2], in assay [3], in [4], in assay [6] and in assay [9] was “inactive” throughout. Also, the Potency result (in assay [8]; with Aromatase (Homo sapiens)) was “inactive” throughout. The activation in assay [7] (at 70.3 µM (top of the series)) was -8.77% (inactive).
On to `CCCCS(=O)(=O)Cl`, for which the Potency result (in assay [1]; in [2]; in [3]; in assay [5]; in assay [8]; with Aromatase (Homo sapiens)) was “inactive” in each case.
Consider `CC(C)(C)C(=O)C(Cl)Cl`, for which the Potency entry in assay [1], in [2], in assay [3], in [5] and in assay [8] was “inactive” each time.
Take `CC1=C2[C@H]3OC(=O)[C@@H](C)[C@@H]3CC[C@@]2(C)C=CC1=O`: the Potency result (in assay [1]; in assay [2]; in [3]; in assay [5]; in assay [8]; with Aromatase (Homo sapiens)) was “inactive” throughout.
Consider `O=C1C2CC=CCC2C(=O)N1SC(Cl)(Cl)Cl` (stereo not given), for which the Potency was 6.68 µM (active) and 2.39 µM (active) in [1]; 2.98 µM (active) and 68.3 µM (active) and 1.69 µM (active) in assay [2]; “inactive and 48.2 µM [activator] (active)” in assay [6]; 26.6 µM (active) in [9]; 13.3 µM (active) and inactive and 3.01 µM (active) in the assay with Aromatase (Homo sapiens). Besides, the Potency result in assay [3], in assay [4] and in assay [8] was “inactive” throughout.
With `COc1cc(CC(C)N)cc(OC)c1OC` (stereo not given), the Potency entry in assay [1], in assay [2], in [3], in assay [4], in assay [6] and in assay [9] was “inactive” in each case. Further, the Potency result in the assay with Aromatase (Homo sapiens) is “inactive”. For the same molecule, the activation in assay [7] (at 95 µM (top of the series)) is -7.73% (inactive).
Turning to `CC[C@H](N)c1ccccc1`, the Potency result in assay [1], in assay [2], in assay [3], in [4], in assay [6] and in [9] was “inactive” throughout. Besides, the Potency result (in assay [8]; with Aromatase (Homo sapiens)) was “inactive” in each case. Moreover, the activation in assay [7] (at 70.3 µM (top of the series)) is 0.171% (inactive).
On to `CCOC(=O)C(SP(=S)(OC)OC)c1ccccc1` (stereo not given), for which the Potency entry (in assay [1]; in assay [2]; in [3]; in [5]; in [8]; in the assay with Aromatase (Homo sapiens)) was “inactive” throughout.
In the case of `CN(C)CCc1c[nH]c2cccc(OP(=O)(O)O)c12`, the Potency result in [1], in assay [2], in assay [3], in [4], in assay [6] and in assay [9] was “inactive” throughout. The Potency result (in [8]; with Aromatase (Homo sapiens)) was “inactive” throughout. Also, in [7] (at 70.3 µM (top of the series)), the activation is -12.3% (inactive).
Take `CCOP(=O)(CN(CCO)CCO)OCC`: the Potency entry in [1], in [2], in [3], in assay [4], in assay [5] and in [6] was “inactive” in each case. In addition, the Potency result (in assay [8]; in the assay with Aromatase (Homo sapiens)) was “inactive” in each case. In addition, in [7] (at 70.3 µM (top of the series)), the activation was -2.5% (inactive).
For `O=C/C=C/c1ccco1`, the Potency entry in [1], in [2], in assay [3], in assay [4], in assay [5] and in [6] was “inactive” throughout. Moreover, the Potency result (in [8]; with Aromatase (Homo sapiens)) was “inactive” each time. Also, in [7] (at 70.3 µM (top of the series)), the activation is 10.7% (inactive).
Consider `O=C(NC(O)C(Cl)(Cl)Cl)NC(O)C(Cl)(Cl)Cl` (stereo not given), for which the Potency result in [1], in assay [2], in [3], in assay [4], in assay [5] and in [6] was “inactive” throughout. The Potency entry (in assay [8]; with Aromatase (Homo sapiens)) was “inactive” in each case. In addition, the activation in assay [7] (at 70.3 µM (top of the series)) was 4.91% (inactive).
In the case of `O=C1CC(=O)NC(=O)N1`, the Potency result in assay [1], in assay [2], in assay [3], in assay [4], in assay [5] and in assay [6] was “inactive” in each case. Further, the Potency entry (in [8]; in the assay with Aromatase (Homo sapiens)) was “inactive” throughout. Also, the activation in assay [7] (at 70.3 µM (top of the series)) was -4.6% (inactive).
Take `CC#Cc1cc(C)nc(Nc2ccccc2)n1`: the Potency entry in assay [1], in [2], in assay [3], in assay [4], in assay [6] and in assay [8] was “inactive” each time. Besides, the Potency entry with Aromatase (Homo sapiens) was “inactive”.
With `CCOC(=O)CCl`, the Potency entry in assay [1], in assay [2], in [3], in [4], in [5] and in assay [6] was “inactive” in each case. Also, the Potency entry (in assay [8]; with Aromatase (Homo sapiens)) was “inactive” each time. Further, the activation in [7] (at 70.3 µM (top of the series)) is 26.5% (inactive).
Regarding `N=C(N)[Se]`, the Potency entry (in assay [1]; in assay [3]; in [4]; in [5]; in assay [6]; with Aromatase (Homo sapiens)) was “inactive” throughout. Besides, the activation in assay [7] (at 95 µM (top of the series)) is -2.62% (inactive).
